Screening results: PubChem, National Center for Advancing Translational Sciences (NCATS)
Sampled rows, rich in hits. Any-hit rate of the full collection: about 3.4%.
Tau fluor cs: counter-screen for tau fibril formation inhibitors; tau K18 P301L Alexa594 fluorescence, heparin fibrillization; Potency, µM (series often up to 57.7 µM), inactives show top-dose activity change, negative = decrease; 280,000 compounds, 0.93% hits; AID 1463; note: nearly all actives have a fitted effect of over 55% in size
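Human K18 P301L tau (15 uM unlabeled plus 0.24 uM Alexa 594-labeled, final) in 100 mM sodium acetate pH 7 was mixed with compound and 20 uM heparin and incubated 6 hr at 37 C.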
Tau ThT inhib: tau fibrillization inhibition (ThT binding) | P10636 | recombinant tau K18 P301L (four-repeat tau fragment), heparin-induced fibrillization, ThT fluorescence | Potency, µM (titrated, usually from 57.4 µM), for inactives: at the top dose activity, negative = inhibition, most hits filed as inhibitors | 270,000 compounds, 2.1% hits | AID 1460; note: nearly all actives have a fitted effect of over 55% in size
Target sequence (P10636 561-689 P618L limits assumed): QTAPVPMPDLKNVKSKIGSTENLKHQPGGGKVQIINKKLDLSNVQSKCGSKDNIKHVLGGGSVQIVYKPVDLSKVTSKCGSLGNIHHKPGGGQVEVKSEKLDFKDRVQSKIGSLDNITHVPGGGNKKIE
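Tau K18 P301L fragment (15 uM unlabeled plus 0.24 uM Alexa 594-labeled) in 100 mM sodium acetate pH 7 with compound, fibrillization induced by 20 uM heparin for 6 hr at 37 C. Thioflavin T (30 uM) added, fluorescence read after 1 hr (ex 450, em 510 nm).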
Tau FP inhib: blocks human tau fibril formation measured by polarization; 280,000 compounds, 0.39% hits; K18 P301L tau heparin fibrillization, Alexa594 FP, 6 h; AID 1468; Potency, µM (highest dose often 57.7 µM), for inactives: at the top dose activity, negative = inhibition, actives largely listed as inhibitors; note: nearly all actives have a fitted effect of over 55% in size
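Recombinant K18 P301L […], labeled with Alexa 594 at 0.24 uM over 15 uM unlabeled; heparin inducer 20 uM final; 37 C, 6 hr; FP endpoint.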
JMJD2E inh: JMJD2E (human) inhibition; Potency, µM (series often up to 57.1 µM), without a hit: at the highest dose activity change, negative = inhibition, actives largely listed as inhibitors; B2RXH2; JMJD2E catalytic domain, FDH-coupled NADH fluorescence (FDH is formaldehyde dehydrogenase); 230,000 compounds, 1.6% hits; active = well fitted inhibition curve with a large enough effect, not every such curve was filed as active; inconclusive = small, poorly fitted or top-dose-only effect, or another doubt; inactive = no such curve, though single readings can be large or run the other way;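 note: 0% = wells with enzyme and -100% = buffer wells without enzyme; nearly all actives have a fitted effect of over 50% in size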
Target sequence (B2RXH2 1-337 limits assumed): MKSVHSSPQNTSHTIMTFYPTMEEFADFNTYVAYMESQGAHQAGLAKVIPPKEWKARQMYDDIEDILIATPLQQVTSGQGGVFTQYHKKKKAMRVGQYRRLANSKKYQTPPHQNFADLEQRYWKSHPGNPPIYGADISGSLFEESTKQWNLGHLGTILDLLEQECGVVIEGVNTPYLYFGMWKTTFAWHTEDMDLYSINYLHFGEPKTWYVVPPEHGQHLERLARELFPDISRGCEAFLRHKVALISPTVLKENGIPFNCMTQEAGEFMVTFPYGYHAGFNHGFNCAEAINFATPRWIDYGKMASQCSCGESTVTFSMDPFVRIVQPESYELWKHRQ
GoLoco inh red: blocks human Gai1 binding to RGS12 GoLoco peptide, red readout. Gai1:RGS12 GoLoco peptide FP, rhodamine, 10 min. 230,000 compounds, 0.44% hits. Potency, µM (doses to about 61.6 µM), for inactives: at the top dose activity, negative = inhibition, actives largely listed as inhibitors; active = well fitted inhibition curve with a large enough effect, not every such curve was filed as active; inactive = no such curve, though single readings can be large or run the other way; note: nearly all actives have a fitted effect of over 30% in size
* hit, by the source's call; ? = inconclusive; nt = not tested or not shown; ! = a repeat was not active; [ ] = another dose, or the depositor's remark. Unless noted, calls come from the whole dose curve; as a rule, active = well fitted curve in the direction sought with a large enough effect; inconclusive = small, poorly fitted or top-dose-only effect, or another doubt; inactive = no such curve, though single readings can be large; an effect the other way counts as inactive or inconclusive. Unless noted, % is set by controls: 0 for no effect and ±100 for the full control effect; potency is the fitted concentration of half-maximal effect.

SMILES	Tau fluor cs	Tau ThT inhib	Tau FP inhib	JMJD2E inh	GoLoco inh red
COCCCNC(=O)CCn1c(=O)c2ccccc2n(CC(=O)Nc2cc(Cl)ccc2OC)c1=O	-9%	-4%	-7%	nt	nt
CCOC(=O)c1cnc2ccc(C(=O)OC)cc2c1Nc1cccc(C(=O)O)c1	-8%	-7%	-5%	-7%	1%
COc1cc(/C=N/NC(=O)C(=O)/C=C2\NC3(CCCC3)Cc3ccccc32)ccc1O	?	?	?	-9%	13%
Clc1ccc(NNc2ccnc3cc(Cl)ccc23)cc1	?	3.2µM*	-9%	-4%	6%
Cc1ccc(-c2nn(-c3ccccc3)cc2/C=N/NC(=O)CSc2nnc(C)n2-c2ccccc2)cc1	-27%	?	0%	-3%	-10%
O=C(Nc1nc(=O)n(C(=O)C2CC2)s1)c1ccccc1	-19%	11µM*	?	4%	-9%
CCN(CC)c1ccc(NC2=C(Cl)C(=O)c3ccccc3C2=O)cc1	2.2µM*[quencher]	2.8µM*	5µM*	7.1µM*	7.9µM*
Cc1cccc(C2=NN(c3ccccc3)[C@H](CO)[C@H]2c2ccccc2)c1	18µM*[quencher]	?	?	nt	14%[88.7 µM]
COc1ccc(NC(=O)c2cnc3sc(N4CCOCC4)nn3c2=O)c(OC)c1	-2%	-4%	4%	nt	nt
CS(=O)(=O)N(CC(=O)NCC1CCCO1)c1cc(Cl)cc(Cl)c1 (stereo not drawn)	-2%	-3%	4%	2%	0%
CC(C)(C)OC(=O)N1CCC(c2c(C(=O)N3CCCCC3)cnn2-c2ccccc2Cl)CC1	-11%	-9%	-7%	nt	nt
COc1cccc(CNC(=O)c2ccc(NC(=O)N3CC(C)Sc4ccccc43)cc2)c1 (stereo not drawn)	-29%	0%	-15%	nt	nt
CCOC(=O)c1ccc(NC2=CC(c3ccc(O)c(OCC)c3)N(c3ccc(C(=O)OCC)cc3)C2=O)cc1 (stereo not drawn)	-10%	-4%	1%	nt	nt
NC[C@@H]1O[C@H](C23CC4CC(CC(C4)C2)C3)Cc2c1ccc(O)c2O	?	?	-4%	22µM*	-6%
N#C/C(=C\c1ccc(O)c(O)c1)C(=O)NCCc1ccccc1	?	?	12%	14µM*	11%
CN(C)c1ccc(/C=N/Nc2ccc(-n3ccnc3)nn2)cc1	?	5µM*	-9%	-6%	-12%
CN(C)/C=C1/Sc2ccccc2C1=O	-5%	?	2%	?	58%
CCOC(=O)c1c(NC(=O)c2nc(S(C)(=O)=O)ncc2Cl)sc(C(C)=O)c1C	?	22µM*	?	nt	nt
Cc1cccc(NC(=O)c2nc[nH]c2C(=O)N[C@@H](C)C(=O)OCc2ccccc2)c1	?	0%	14µM*	-20%	2%
COc1ccc(Nc2nc(N)nc(CSC(=S)N3CCCCC3C)n2)cc1 (stereo not drawn)	10µM*[quencher]	?	10%	-4%	4%
COc1ccc(/C=N/N(Cc2ccccc2)c2ccccc2)cc1O	14µM*[quencher]	?	?	-6%	5%
COc1cc(CNCc2ccccn2)ccc1OCc1ccc(Cl)cc1Cl	-13%	12%	-5%	1%	-2%
CN(/N=C/c1ccccc1Cl)c1ncc(Cl)cc1C(F)(F)F	-13%	-14%	0%	-11%	-3%
COc1cccc(Nc2nnc(SCc3nc4ccccc4s3)s2)c1	14µM*[quencher]	?	-13%	-2%	131%
COc1ccc(CNC(=O)c2cccn2-c2nnc(N3CCCC3)s2)c(OC)c1	-3%	2%	-12%	nt	nt
SMILES	Tau fluor cs	Tau ThT inhib	Tau FP inhib	JMJD2E inh	GoLoco inh red
O=c1c(N2CCCCC2)csc2ccc(F)cc12	-5%	?	-3%	nt	nt
Cc1oc2c(c1C(=O)c1ccccc1)C(=O)C(=O)c1ccccc1-2	-22%	7.9µM*	?	?	5%
Cc1nn(C)c2c1c(C(F)(F)F)cc(=O)n2C(C)C(=O)Nc1ccccc1F (stereo not drawn)	-8%	0%	4%	nt	nt
O=C1c2ccccc2-c2cccc(C(=O)N3CCCCC3)c21	-10%	-7%	-5%	-1%	38%
Cc1ccc(NC(=O)c2ccc(NCCN)c([N+](=O)[O-])c2)cc1Cl	?	13µM*	5%	7%	27%
CCOC(=O)c1ccc(NC(=O)CC2C(=O)N(c3cccc(OC)c3)C(=O)N2Cc2cccnc2)cc1 (stereo not drawn)	-12%	9%	?	nt	nt
CCN(CC)S(=O)(=O)c1ccc2c(c1)c(=O)c(C(=O)NCc1ccccc1Cl)cn2C	-17%	12%	-4%	nt	nt
COc1ccc(/C=N\NC(=O)c2cc(O)c(O)c(O)c2)cc1CN1CCN(c2ccc(F)cc2)CC1	?	?	-1%	4µM*	-1%
COc1cccc(/C=N/NC(=O)c2ccc([N+](=O)[O-])cc2Cl)c1O	-23%	?	-2%	14µM*	1%
CC(C)(C)C(=O)Nc1cc(-c2cccc(Br)c2)nn1-c1ccccc1	-20%	-2%	-14%	nt	nt
COc1cc(/C=C/c2ccc3c(Br)cc(Br)c(O)c3n2)ccc1O	5µM*[quencher]	3.5µM*	1%	?	38%
COc1ccc(NC(=O)CSc2nc(-c3ccc(F)cc3)[nH]c2-c2ccc(C)cc2)cc1OC	3.5µM*[quencher]	?	-15%	nt	nt
Cc1cc(/C=C\c2nc(O)c([N+](=O)[O-])c(=O)[nH]2)c(C)n1-c1ccccc1	-9%	?	3%	-10%	3%
COc1cc(SSc2cc(OC)cc([N+](=O)[O-])c2N)c(N)c([N+](=O)[O-])c1	?	nt	?	2.5µM*	10µM*
N[C@H](C(=O)O)c1cc(O)cc(O)c1	?	?	?	16µM*!	-6%
CCOc1ccc(C(=O)Nc2ccc3c(c2)OCCO3)cc1Br	16µM*[quencher]	?	3%	nt	nt
COc1cc(OC)c(NC(=O)CSC2=Nc3ccccc3N=C(c3ccc(F)cc3)C2)cc1Cl	-27%	-2%	?	nt	nt
CCOC(=O)c1cnc2cc(C(F)(F)F)ccc2c1Nc1cc(C)ccc1OC	-3%	-4%	-7%	nt	nt
O=C(Nc1ccc2oc(-c3cc(Br)ccc3Cl)nc2c1)c1cc2ccccc2o1	?	?	-2%	nt	nt
COC(=O)C1CCN(C2=C(NS(=O)(=O)c3ccc(Cl)cc3)C(=O)c3ccccc3C2=O)CC1	?	14µM*	-14%	-8%	-2%
Cc1cc(/C=C2\SC(=Nc3ccc(F)cc3)NC2=O)c(C)n1-c1ccc(S(N)(=O)=O)cc1	?	14µM*	10%	-8%	25%
O=c1c(O)c(-c2ccc(O)c(O)c2)oc2c(OC[C@@H]3O[C@@H](O)[C@@H](O)[C@H](O)[C@H]3O)c(O)cc(O)c12	-21%	10µM*	-15%	5µM*	-7%
COc1cccc(C(=O)Nc2nc(-c3ccncc3)cs2)c1	-4%	?	10%	-26%	49%
CCCCN(C)CCNC(=O)c1ccc2c(=O)n(CCc3ccccc3)c(=O)[nH]c2c1	-26%	-7%	-10%	nt	nt
O=C(NCc1ccccc1)C(=O)NCC(c1ccc2c(c1)OCO2)N1CCOCC1 (stereo not drawn)	-1%	2%	5%	nt	nt
CCOC(=O)c1ccc(N2CCN(c3cc(C)ccc3C)CC2)c(NC(=O)Nc2ccccc2)c1	-25%	-3%	-13%	nt	nt
